log2 fold change data for 23 targets are collected here from the supplement of paper PMC10849652.

Targets with a hit are over-represented here; the source holds about 8,800 in all. About 0.5% of all pairs of compound and target were hits. A number with no mark means an inactive call.

UniProt Q9BPY3, sequence (Q9BPY3 whole entry, looked up): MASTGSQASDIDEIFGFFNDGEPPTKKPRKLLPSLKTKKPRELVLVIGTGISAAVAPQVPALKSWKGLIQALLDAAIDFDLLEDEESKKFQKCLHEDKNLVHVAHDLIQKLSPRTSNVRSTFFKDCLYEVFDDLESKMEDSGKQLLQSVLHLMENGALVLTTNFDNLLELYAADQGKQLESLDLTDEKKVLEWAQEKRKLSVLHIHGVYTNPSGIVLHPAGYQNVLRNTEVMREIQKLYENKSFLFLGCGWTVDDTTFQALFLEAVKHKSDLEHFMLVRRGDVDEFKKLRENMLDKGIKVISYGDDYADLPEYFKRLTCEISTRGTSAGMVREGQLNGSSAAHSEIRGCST
UniProt O15117, sequence (O15117 whole entry, looked up): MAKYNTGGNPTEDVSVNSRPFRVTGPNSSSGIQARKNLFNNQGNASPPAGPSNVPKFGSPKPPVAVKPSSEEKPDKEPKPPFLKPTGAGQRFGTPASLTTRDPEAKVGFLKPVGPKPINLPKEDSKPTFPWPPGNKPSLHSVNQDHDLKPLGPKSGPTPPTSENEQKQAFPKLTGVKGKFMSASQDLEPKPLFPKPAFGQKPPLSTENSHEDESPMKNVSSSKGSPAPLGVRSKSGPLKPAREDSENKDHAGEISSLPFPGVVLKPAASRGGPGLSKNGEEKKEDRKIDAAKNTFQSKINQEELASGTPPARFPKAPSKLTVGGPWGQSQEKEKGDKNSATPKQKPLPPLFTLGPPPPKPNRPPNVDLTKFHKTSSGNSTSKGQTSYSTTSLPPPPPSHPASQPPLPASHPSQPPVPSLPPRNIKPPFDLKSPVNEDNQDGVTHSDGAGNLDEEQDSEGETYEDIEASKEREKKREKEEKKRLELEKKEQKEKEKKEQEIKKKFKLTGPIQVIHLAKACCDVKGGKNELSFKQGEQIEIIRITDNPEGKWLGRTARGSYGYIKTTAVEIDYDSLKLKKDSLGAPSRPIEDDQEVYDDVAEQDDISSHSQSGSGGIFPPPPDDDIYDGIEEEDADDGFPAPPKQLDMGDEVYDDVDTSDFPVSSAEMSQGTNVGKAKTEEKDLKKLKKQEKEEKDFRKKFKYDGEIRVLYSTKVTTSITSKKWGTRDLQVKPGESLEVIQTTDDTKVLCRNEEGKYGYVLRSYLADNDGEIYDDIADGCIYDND
UniProt Q8NFI3, sequence (Q8NFI3 whole entry, looked up): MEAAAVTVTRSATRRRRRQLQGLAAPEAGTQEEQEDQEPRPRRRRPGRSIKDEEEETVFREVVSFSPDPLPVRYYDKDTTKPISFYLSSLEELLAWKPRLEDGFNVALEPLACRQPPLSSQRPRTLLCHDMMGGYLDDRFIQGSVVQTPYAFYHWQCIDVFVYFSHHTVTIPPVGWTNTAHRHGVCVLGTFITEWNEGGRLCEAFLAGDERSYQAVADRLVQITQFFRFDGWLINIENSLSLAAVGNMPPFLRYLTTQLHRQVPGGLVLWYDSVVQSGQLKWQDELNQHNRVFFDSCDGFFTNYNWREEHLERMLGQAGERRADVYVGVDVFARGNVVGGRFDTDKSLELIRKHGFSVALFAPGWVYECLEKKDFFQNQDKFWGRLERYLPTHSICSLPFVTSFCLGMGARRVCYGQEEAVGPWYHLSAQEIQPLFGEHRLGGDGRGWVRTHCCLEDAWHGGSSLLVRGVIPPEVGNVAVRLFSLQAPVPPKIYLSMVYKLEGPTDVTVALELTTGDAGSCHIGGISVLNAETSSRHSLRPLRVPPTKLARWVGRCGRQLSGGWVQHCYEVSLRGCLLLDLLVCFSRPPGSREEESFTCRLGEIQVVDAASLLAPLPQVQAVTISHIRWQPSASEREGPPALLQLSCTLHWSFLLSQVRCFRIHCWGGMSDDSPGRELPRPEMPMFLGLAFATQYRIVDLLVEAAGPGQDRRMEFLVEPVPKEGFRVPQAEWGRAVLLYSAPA
UniProt Q9NV70, sequence (Q9NV70 whole entry, looked up): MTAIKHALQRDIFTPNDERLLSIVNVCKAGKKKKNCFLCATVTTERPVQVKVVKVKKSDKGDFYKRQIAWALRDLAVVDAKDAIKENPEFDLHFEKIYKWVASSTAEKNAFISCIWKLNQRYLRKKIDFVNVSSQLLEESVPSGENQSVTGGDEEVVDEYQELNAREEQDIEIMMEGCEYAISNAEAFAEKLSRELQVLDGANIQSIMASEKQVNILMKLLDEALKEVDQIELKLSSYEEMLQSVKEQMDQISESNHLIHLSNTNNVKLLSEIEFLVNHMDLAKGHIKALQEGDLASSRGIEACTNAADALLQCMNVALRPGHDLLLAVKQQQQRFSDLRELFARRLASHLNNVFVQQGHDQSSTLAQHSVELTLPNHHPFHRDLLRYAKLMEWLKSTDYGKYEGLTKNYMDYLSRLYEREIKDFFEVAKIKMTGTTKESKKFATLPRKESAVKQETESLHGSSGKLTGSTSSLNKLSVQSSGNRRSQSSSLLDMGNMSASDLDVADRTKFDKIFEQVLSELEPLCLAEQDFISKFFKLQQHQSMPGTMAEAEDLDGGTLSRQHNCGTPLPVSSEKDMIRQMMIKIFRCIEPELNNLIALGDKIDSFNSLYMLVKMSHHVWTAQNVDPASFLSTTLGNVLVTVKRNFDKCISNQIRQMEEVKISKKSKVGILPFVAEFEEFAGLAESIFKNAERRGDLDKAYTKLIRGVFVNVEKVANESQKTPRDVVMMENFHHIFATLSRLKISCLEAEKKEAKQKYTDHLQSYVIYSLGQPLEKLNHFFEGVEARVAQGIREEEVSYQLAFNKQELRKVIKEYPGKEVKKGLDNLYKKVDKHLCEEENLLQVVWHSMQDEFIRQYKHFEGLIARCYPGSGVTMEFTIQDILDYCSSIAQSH
UniProt Q9NRW4, sequence (Q9NRW4 whole entry, looked up): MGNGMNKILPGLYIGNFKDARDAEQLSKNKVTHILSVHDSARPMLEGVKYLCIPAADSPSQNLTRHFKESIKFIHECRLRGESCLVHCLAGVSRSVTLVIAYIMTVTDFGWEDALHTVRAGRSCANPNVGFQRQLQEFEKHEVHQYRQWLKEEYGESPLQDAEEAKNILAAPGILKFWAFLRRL
UniProt Q9NZJ0, sequence (Q9NZJ0 whole entry, looked up): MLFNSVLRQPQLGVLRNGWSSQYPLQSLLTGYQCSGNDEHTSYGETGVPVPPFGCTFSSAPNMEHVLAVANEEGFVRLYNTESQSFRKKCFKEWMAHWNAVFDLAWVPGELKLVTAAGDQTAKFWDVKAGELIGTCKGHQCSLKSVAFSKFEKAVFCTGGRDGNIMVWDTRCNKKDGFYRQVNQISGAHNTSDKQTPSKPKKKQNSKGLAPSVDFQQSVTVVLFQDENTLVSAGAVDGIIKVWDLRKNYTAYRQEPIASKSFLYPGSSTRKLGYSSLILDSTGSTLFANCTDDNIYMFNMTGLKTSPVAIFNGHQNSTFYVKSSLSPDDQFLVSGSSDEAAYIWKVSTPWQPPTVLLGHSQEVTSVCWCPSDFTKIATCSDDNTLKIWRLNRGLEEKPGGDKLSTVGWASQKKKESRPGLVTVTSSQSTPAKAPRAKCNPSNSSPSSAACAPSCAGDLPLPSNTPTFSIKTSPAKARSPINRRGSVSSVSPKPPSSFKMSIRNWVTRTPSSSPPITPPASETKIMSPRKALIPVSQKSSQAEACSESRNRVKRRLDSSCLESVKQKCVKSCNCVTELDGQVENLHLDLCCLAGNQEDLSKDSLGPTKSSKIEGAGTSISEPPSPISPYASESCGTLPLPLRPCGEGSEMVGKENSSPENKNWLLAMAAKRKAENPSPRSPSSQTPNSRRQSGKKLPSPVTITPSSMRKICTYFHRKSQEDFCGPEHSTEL
UniProt Q8NFF5, sequence (Q8NFF5 whole entry, looked up): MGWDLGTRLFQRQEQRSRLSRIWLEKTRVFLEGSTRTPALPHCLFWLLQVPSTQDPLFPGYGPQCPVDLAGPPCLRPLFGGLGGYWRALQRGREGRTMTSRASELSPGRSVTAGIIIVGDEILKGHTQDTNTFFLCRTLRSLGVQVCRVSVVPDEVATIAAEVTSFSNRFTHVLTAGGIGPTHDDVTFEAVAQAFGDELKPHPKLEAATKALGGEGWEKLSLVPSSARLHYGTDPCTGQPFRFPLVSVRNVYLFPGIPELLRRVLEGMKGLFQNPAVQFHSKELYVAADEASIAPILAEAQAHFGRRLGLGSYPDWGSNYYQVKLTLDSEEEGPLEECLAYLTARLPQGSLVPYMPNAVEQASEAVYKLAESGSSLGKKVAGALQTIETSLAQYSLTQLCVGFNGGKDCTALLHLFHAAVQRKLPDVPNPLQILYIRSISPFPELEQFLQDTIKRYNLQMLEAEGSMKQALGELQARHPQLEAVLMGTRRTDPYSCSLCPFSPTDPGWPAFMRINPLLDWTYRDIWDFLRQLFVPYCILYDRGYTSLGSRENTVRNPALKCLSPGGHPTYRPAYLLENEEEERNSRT
UniProt Q9Y285, sequence (Q9Y285 whole entry, looked up): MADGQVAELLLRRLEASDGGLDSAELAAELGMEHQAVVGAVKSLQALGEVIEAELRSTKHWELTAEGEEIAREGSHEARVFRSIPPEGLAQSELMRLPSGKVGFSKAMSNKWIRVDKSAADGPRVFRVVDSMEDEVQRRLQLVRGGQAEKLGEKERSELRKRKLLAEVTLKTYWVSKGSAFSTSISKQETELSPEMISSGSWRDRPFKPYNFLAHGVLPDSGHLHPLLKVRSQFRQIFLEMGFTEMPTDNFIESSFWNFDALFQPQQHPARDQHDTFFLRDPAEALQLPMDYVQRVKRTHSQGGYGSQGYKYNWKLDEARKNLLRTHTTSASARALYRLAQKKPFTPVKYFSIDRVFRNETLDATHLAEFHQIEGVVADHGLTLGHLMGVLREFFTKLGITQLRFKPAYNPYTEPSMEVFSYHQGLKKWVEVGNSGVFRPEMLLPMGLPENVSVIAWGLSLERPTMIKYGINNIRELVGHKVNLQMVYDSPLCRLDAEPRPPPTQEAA
UniProt Q6IPR1, sequence (Q6IPR1 whole entry, looked up): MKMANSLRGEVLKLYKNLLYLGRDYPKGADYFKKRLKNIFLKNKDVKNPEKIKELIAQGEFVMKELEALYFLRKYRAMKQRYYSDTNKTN

Compound in the assay: O=C(O)c1ccc2c(c1)nc(Nc1cccc(Cl)c1)c1ccncc12 [silmitasertib]
Kind of assay: log2 fold change, soluble protein after heating vs DMSO (PISA); higher = thermal stabilisation; K562 lysate, 10 uM; active = over 0.2 and 3.5 SD of the protein, either way, in both replicates (recomputed). The method, boiled down: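 Soluble protein was defined as the supernatant remaining after 21,000xg for 90 min, following pooling of heated aliquots and adjustment to 0.5% NP-40 at 4°C. Before that, crude K562 extract at 1 mg/mL protein in PBS pH 7.4 with 1 mM MgCl2 was treated with 10 μM compound for 30 min and heated for 3 min across 48°C-58°C. Quantification used TMTpro 16plex LC-MS/MS with channel sums equalised, and values are log-two fold changes in thermal stability relative to solvent controls from duplicates.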
For DTL (UniProt Q9NZJ0), the log2 fold change was -0.042.
Consider EXOC1 (UniProt Q9NV70), for which the log2 fold change is 0.075.
Take EEFSEC (UniProt P57772): the log2 fold change is 0.052.
Consider ETFRF1 (UniProt Q6IPR1), for which the log2 fold change is -0.043.
The same measure for GGT7 (UniProt Q9UJ14): -0.017; for FLAD1 (UniProt Q8NFF5): 0.102.
Turning to DST (UniProt Q03001), the log2 fold change is -0.02.
As for EP400 isoform 5 (UniProt Q96L91), the log2 fold change was 0.024.
The value for FDFT1 (UniProt P37268) was 0.041; that for ENGASE (UniProt Q8NFI3) was 0.05.
The value for DUSP22 isoform 2 (UniProt Q9NRW4) was 0.002; that for ERAL1 (UniProt O75616) was 0.044; that for EED, A0A5F9ZI63 was 0.043.
The value for DUS3L (UniProt Q96G46) was 0.036; that for DUS2 (UniProt Q9NX74) was 0.555 (active).
Turning to FYB1 isoform 3 (UniProt O15117), the log2 fold change is -0.021.
FARSA (UniProt Q9Y285): the log2 fold change is 0.007.
Consider FBRSL1, A0A3B3IRR3, for which the log2 fold change is -0.013.
As for ECI2 (UniProt O75521), the log2 fold change is 0.022.
Consider FBXO22 (UniProt Q8NEZ5), for which the log2 fold change is -0.022.
The same measure for DYNC1I2 isoform 2 (UniProt Q13409): 0.008.
Consider FAM118B (UniProt Q9BPY3), for which the log2 fold change is 0.018.
GCLM (UniProt P48507): the log2 fold change is -0.013.
